The source made the active and inactive calls.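 Rule for the calls: active = inhibition above the hit cutoff set in the earlier primary screen (cut at about 27% in these data); inactive = the rest.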
What follows are compounds tested against Protein phosphatase methylesterase 1 (Homo sapiens) (UniProt Q9Y570) (assay: human PME-1 methylesterase inhibition confirmation – biochemical, fluorescence polarization, FP-Rh probe, triplicate (AID 2171;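 note: 0% = enzyme with DMSO and 100% = wells lacking PME-1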)). Conditions: recombinant PME-1, FP-Rh probe fluorescence polarization; at 5.9 µM; hits give high values.
Sequence of Protein phosphatase methylesterase 1 (Homo sapiens) (Q9Y570 whole entry, looked up): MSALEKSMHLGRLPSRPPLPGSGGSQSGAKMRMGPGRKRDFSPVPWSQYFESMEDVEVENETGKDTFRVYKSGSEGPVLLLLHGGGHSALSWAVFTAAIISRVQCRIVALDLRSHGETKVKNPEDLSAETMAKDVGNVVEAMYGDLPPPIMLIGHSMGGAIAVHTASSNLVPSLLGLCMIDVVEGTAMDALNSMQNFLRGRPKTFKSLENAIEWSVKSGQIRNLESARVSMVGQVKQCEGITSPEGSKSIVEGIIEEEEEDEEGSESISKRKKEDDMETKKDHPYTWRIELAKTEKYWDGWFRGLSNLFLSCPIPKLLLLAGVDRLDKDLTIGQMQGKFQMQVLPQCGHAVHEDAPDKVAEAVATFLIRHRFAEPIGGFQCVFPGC

inhibition, active:
O=c1c2ccccc2nc(/C=C/c2c[nH]c3ccccc23)n1CCO 58.5%
COc1cc(N/N=C(\C)c2ccc(O)c(C)c2)nc(-c2ccccc2)n1 27.3%
O=C(N/N=C/c1sc(N2CCOCC2)nc1-c1ccccc1)c1ccccc1O 51.2%
CCCCCCn1c(=O)[nH]c2nc3cc(N)ccc3nc2c1=O 37.6%
CC#CCN1c2ccccc2[C@]23C[C@@H](C(=O)OC)N(C(=O)c4cc(C)oc4C)C2=NC(C(=O)OC)=C(C(=O)OC)[C@H]13 29.6%
O=[N+]([O-])c1ccccc1N/N=C/c1c[nH]c2ccccc12 42.3%
COc1ccc(N=Nc2nc3ccc(Br)cc3n2C)cc1 29.7%
Cc1cccc2c(N=O)c(O)[nH]c12 54.3%
CCCC(=O)NC(c1ccccc1Cl)c1c(O)ccc2ccccc12 (stereo not given) 58.5%
COc1ccc(NS(=O)(=O)c2ccc(N/N=C(\C)c3ccncc3)c([N+](=O)[O-])c2)cc1 26.3%
Nc1cc2nsnc2cc1Br 34.7%
COC(=O)N1C(=O)[C@](c2ccccc2)(C2CCCCC2)N1C(=O)OC 76.6%
O=C(O)c1cc(NN=C2c3ccccc3-c3ccccc32)ccc1Cl 41.9%
CN(C)c1ccc(CNC(=O)CN(C)S(=O)(=O)c2cccc3cccnc23)cc1 32.8%
O=C1Nc2ccc(Br)cc2C12NNc1ccccc1O2 (stereo not given) 38.5%
COc1cc(/C=N/NC(=O)[C@H](Cc2c[nH]c3ccccc23)NC(=O)OCC(C)C)cc([N+](=O)[O-])c1O 35.9%
Cc1ccc(OCCn2cc(/C=N/NC(=O)c3ccncc3)c3ccccc32)cc1 33.5%
COc1cc(/C=N/NC(=O)c2ccc3c(c2)OCCO3)c(Br)c(Br)c1O 43%
CC(C)=CCc1cc(-c2oc3cc(O)cc(O)c3c(=O)c2O)ccc1O 36.8%
O=[N+]([O-])c1ccc(C2Nc3cccc4cccc(c34)N2)cc1 35.9%
CN(c1ccccc1)S(=O)(=O)c1ccc(NC(=O)c2ccc(-c3ccccc3)cc2)cc1 59.7%
CCC(=O)NC(c1ccccc1Cl)c1c(O)ccc2ccccc12 (stereo not given) 53.2%
O=C(NNc1c2ccccc2nc2ccccc12)c1cccc(O)c1 36%

inhibition, inactive:
O=S(=O)(c1cccs1)N1CN(Cc2ccco2)c2nc3ccccc3nc21 13.4%
CCN(CC(=O)Nc1c(C(=O)OC)[nH]c2ccc(Cl)cc12)c1ccc2c(c1)OCO2 6.28%
CCN(CC(=O)Nc1c(F)cccc1F)C(=O)CCc1ccc(OC)cc1 6.49%
N#C/C(=C(\O)c1cc(Cl)sc1Cl)c1nc2ccccc2[nH]1 21.8%
Cc1ncc(CO)c(/C=N/NC(=S)Nc2ccc(Cl)c(Cl)c2)c1O 6.06%
N#CCSc1nc2c(cc1C#N)CCCCCC2 22.3%
CN(C)S(=O)(=O)c1cccc(NC(=S)NNC(=O)c2cc3ccccc3cc2O)c1 -1.97%
O=C1CC(N(O)c2ccccc2)C(=O)N1c1cc(Cl)cc(Cl)c1 (stereo not given) 5.35%
CCN(CC)c1ccc(-c2nn3c(-c4ccccc4OC)nnc3s2)cc1 22.1%
COc1cc(OC)cc(C(=O)Oc2ccc(/C=N/Nc3nc4ccccc4s3)cc2OC)c1 24.3%
COc1cc2c(cc1NC(=O)Nc1ccccc1)oc1ccccc12 -9.58%
C=CCn1c(NS(=O)(=O)c2ccccc2)c(S(=O)(=O)c2ccc(C)cc2)c2nc3ccccc3nc21 8.89%
O=C(N/N=C/c1c[nH]c2ccccc12)c1cc(-c2ccc3ccccc3c2)n[nH]1 10.8%
Cc1ccc2cc(C#N)c(SCc3nnc(-c4ccccc4[N+](=O)[O-])o3)nc2c1 25.1%
CCN(c1ccccc1)S(=O)(=O)c1ccc(OC)c(NC(=O)CNCCc2ccccc2)c1 19.9%
Cc1nn(-c2ccc(Br)cc2)c(=O)c2ccccc12 4.4%
Oc1[nH]c2ccccc2c1C=Nc1ccc2c(c1)OCO2 23.6%

Source: PubChem BioAssay
